# In the supplement of paper PMC4466140:
# How the values were obtained:
# Experiment in all cases: SPOT peptide array binding signal intensity (averaged, normalized) (arbitrary units (background-subtracted, floor 0; scale differs between SH3 domains)); higher = stronger binding of the SH3 domain to the peptide
# [1] = biological target: ScBbc1
# In short: (§1)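 Four yeast species supplied the SH3 domains, which were expressed as GST fusions in E. coli BL21(DE3) and purified on glutathione Sepharose. Incubation with cellulose membranes carrying synthetic 15-mer peptides, cysteines exchanged for serines, ran overnight at 4°C at 10 μg/ml in TBS-based blocking buffer. Binding signal is reported as normalized, background-subtracted spot intensity averaged over replicates, in arbitrary units not shared between domains.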
# [2] = biological target: ScBem1-D1
# In short: as §1
# [3] = biological target: ScBzz1-D1
# In short: as §1
# [4] = biological target: ScBzz1-D2
# In short: as §1
# [5] = biological target: ScCyk3
# In short: as §1
# [6] = biological target: ScFus1
# In short: as §1
# [7] = biological target: ScHof1
# In short: as §1
# [8] = biological target: ScHse1
# In short: as §1
# [9] = biological target: ScLsb1
# In short: as §1
# [10] = biological target: ScLsb2
# In short: as §1
# [11] = biological target: ScLsb3
# In short: as §1
# [12] = biological target: ScLsb4
# In short: as §1
# [13] = biological target: ScMyo3
# In short: as §1
# [14] = biological target: ScMyo5
# In short: as §1
# [15] = biological target: ScNbp2
# In short: as §1
# [16] = biological target: ScPex13
# In short: as §1
# [17] = biological target: ScRvs167
# In short: as §1
# [18] = biological target: ScSho1
# In short: as §1
# [19] = biological target: ScSla1-D1-D2
# In short: as §1
# [20] = biological target: ScSla1-D3
# In short: as §1
# [21] = biological target: SpAbp1-D1
# In short: as §1
# [22] = biological target: SpBbc1
# In short: as §1
# [23] = biological target: SpBzz1-D1
# In short: as §1
# [24] = biological target: SpBzz1-D2
# In short: as §1
# [25] = biological target: SpCyk3
# In short: as §1
# [26] = biological target: SpHof1
# In short: as §1
# [27] = biological target: SpHof1-2
# In short: as §1
# [28] = biological target: SpHof1-3
# In short: as §1
# [29] = biological target: SpHse1
# In short: as §1
# [30] = biological target: SpLsb1
# In short: as §1
# [31] = biological target: SpLsb4
# In short: as §1
# [32] = biological target: SpMyo1
# In short: as §1
# [33] = biological target: SpNbp2
# In short: as §1
# [34] = biological target: SpPex13
# In short: as §1
# [35] = biological target: SpRvs167
# In short: as §1
# [36] = biological target: SpSla1-D1-D2
# In short: as §1
# [37] = biological target: SpSla1-D3
# In short: as §1
binder,measurement,setting,value
TKRKRPARLIFYDSK,SPOT peptide array binding signal intensity,[1],22
same,SPOT peptide array binding signal intensity,[2],22.5
same,SPOT peptide array binding signal intensity,[3],12
same,SPOT peptide array binding signal intensity,[4],22
same,SPOT peptide array binding signal intensity,[5],62
same,SPOT peptide array binding signal intensity,[6],354
same,SPOT peptide array binding signal intensity,[7],0.5
same,SPOT peptide array binding signal intensity,[8],1060
same,SPOT peptide array binding signal intensity,[9],5.5
same,SPOT peptide array binding signal intensity,[10],5
same,SPOT peptide array binding signal intensity,[11],239
same,SPOT peptide array binding signal intensity,[12],13
same,SPOT peptide array binding signal intensity,[13],2.5
same,SPOT peptide array binding signal intensity,[14],3
same,SPOT peptide array binding signal intensity,[15],975
same,SPOT peptide array binding signal intensity,[16],3.5
same,SPOT peptide array binding signal intensity,[17],23.8
same,SPOT peptide array binding signal intensity,[18],382
same,SPOT peptide array binding signal intensity,[19],198
same,SPOT peptide array binding signal intensity,[20],13.2
same,SPOT peptide array binding signal intensity,[21],190
same,SPOT peptide array binding signal intensity,[22],3
same,SPOT peptide array binding signal intensity,[23],77.5
same,SPOT peptide array binding signal intensity,[24],0.75
same,SPOT peptide array binding signal intensity,[25],8
same,SPOT peptide array binding signal intensity,[26],172
same,SPOT peptide array binding signal intensity,[27],27.5
same,SPOT peptide array binding signal intensity,[28],380
same,SPOT peptide array binding signal intensity,[29],299
same,SPOT peptide array binding signal intensity,[30],4
same,SPOT peptide array binding signal intensity,[31],205
same,SPOT peptide array binding signal intensity,[32],4.25
same,SPOT peptide array binding signal intensity,[33],584
same,SPOT peptide array binding signal intensity,[34],11
same,SPOT peptide array binding signal intensity,[35],4.33
same,SPOT peptide array binding signal intensity,[36],4
same,SPOT peptide array binding signal intensity,[37],7
